MCL1 BIM primary: MCL1-BIM-BH3 interaction inhibition (human); Q07820; GST-MCL1 / FITC-Bim-BH3 fluorescence polarization; inhibition, % at 10.9 µM; 0.68% of 320,000 active; AID 2057;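 active = inhibition above the mean inhibition of all tested compounds plus 3 SD, set per campaign, cut at about 40% in these data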;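 also: 0% = DMSO wells and 100% = unlabeled Bim-BH3 peptide control; higher means more loss of mP so more displacement of Bim peptide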
GLD-1 TGE inh: GLD-1-TGE RNA interaction inhibition (C. elegans); AID 2280; Q17339; purified GLD-1 + fluorescein TGE RNA, fluorescence polarization; inhibition, % at 5.96 µM; 0.44% of 320,000 active;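 active = percent inhibition above a per-plate cutoff, the plate mean of test compounds plus 3 SD, cut at about 30% in these data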;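 also: 0% = DMSO wells with GLD-1 and probe and 100% = wells lacking GLD-1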
Target sequence (Q17339 whole entry, looked up): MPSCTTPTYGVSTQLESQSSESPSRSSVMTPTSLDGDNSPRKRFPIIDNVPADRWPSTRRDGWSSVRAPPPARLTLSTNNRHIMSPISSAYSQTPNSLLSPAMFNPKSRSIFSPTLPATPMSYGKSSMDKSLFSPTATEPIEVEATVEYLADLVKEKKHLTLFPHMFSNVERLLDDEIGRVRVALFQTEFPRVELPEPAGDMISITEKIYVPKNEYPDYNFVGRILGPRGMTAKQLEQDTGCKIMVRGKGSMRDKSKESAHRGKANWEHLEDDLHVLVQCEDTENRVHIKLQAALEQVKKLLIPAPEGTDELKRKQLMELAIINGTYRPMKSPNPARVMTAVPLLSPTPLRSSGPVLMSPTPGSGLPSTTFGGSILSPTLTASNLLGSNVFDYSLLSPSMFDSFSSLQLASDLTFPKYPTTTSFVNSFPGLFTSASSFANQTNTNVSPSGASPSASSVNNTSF
Mcl-1 Bim block: disrupts Bim peptide binding to human Mcl-1. Q07820. Bead-based flow cytometry, Bim peptide-Mcl-1 binding. inhibition, % at 10 µM. 0.1% of 190,000 active. AID 1009; in the data active = inhibition above about 40%;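 also: 0% = no compound tracer wells and 100% = peptide blocker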
Mcl1-Bid inh: Mcl-1/Bid interaction inhibition; Q07820; TR-FRET Mcl-1/Bid-Dy647 peptide binding, 1536-well; inhibition, % at 21.7 µM; 0.97% of 220,000 active; AID 1021;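 active = compounds that cut the binding signal by more than half at the single screening dose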;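 also: His-tagged Mcl-1 with europium anti-His antibody binding Bid BH3 peptide; 0% = Mcl-1 plus peptide wells and 100% = peptide-only wells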
BCLXL inh: Bcl-xL (human) inhibition; 0.7% of 320,000 active; inhibition, % at 10.9 µM; GST-Bcl-xL / FITC-Bim BH3 peptide fluorescence polarization;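 active = inhibition above the mean of all tested compounds plus 3 SD, cutoff set per campaign, cut at about 30% in these data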;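 also: 0% = DMSO wells and 100% = unlabeled Bim-BH3 peptide competitor; inhibitors lower millipolarization by displacing the labeled peptide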
Mcl1 Noxa PPI: Mcl-1/Noxa interaction inhibition. Q07820. inhibition, % at 21.7 µM. AID 1022. 1.5% of 220,000 active. TR-FRET Mcl-1/Noxa peptide binding, 2 h;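 active = compounds that cut the protein-peptide binding signal by more than 50% relative to plate controls in a single-dose test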;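 also: His-tagged Mcl-1 with rhodamine Noxa BH3 peptide and terbium anti-His antibody; 0% = Mcl-1 plus Noxa peptide wells and 100% = peptide-only wells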
An asterisk follows results filed as active. The list is not random: actives were taken first. Their share in the collection is about 2.3%.

Screening NC(=O)c1ccc(Oc2ccc(C(N)=O)cc2)cc1 returned MCL1 BIM primary 3, GLD-1 TGE inh 4, Mcl1-Bid inh 3, BCLXL inh 0 and Mcl1 Noxa PPI 16.
`CC1CCN(CCCCOc2ccccc2[N+](=O)[O-])CC1` gave MCL1 BIM primary 6, GLD-1 TGE inh 10, Mcl-1 Bim block 1, Mcl1-Bid inh 53*, BCLXL inh 5 and Mcl1 Noxa PPI -1.
For CCNC(=S)N1CCC(C(=O)c2ccc3c(c2)OCCO3)CC1 the results were MCL1 BIM primary 3, GLD-1 TGE inh -4, Mcl-1 Bim block 4, Mcl1-Bid inh -39, BCLXL inh 6 and Mcl1 Noxa PPI -7.
Screening COc1ccc(CN2C[C@H](Cc3ccccc3)[C@@H](CC(=O)Nc3ccccc3)C2=O)cc1 returned MCL1 BIM primary -3, GLD-1 TGE inh -4 and BCLXL inh 5.
For O=C(OCC(=O)N1CCCC1=O)C1COc2ccccc2O1 (centres undefined) the results were MCL1 BIM primary 1, GLD-1 TGE inh -9, Mcl-1 Bim block 0, Mcl1-Bid inh -3, BCLXL inh 11 and Mcl1 Noxa PPI 58*.
Cn1c(=O)c2[nH]c(-c3ccccc3)nc2n(C)c1=O was read as Mcl-1 Bim block 0, Mcl1-Bid inh 6 and Mcl1 Noxa PPI 1.
CCn1cc(C(=O)Nc2ccccc2C(=O)OC)cn1 was read as MCL1 BIM primary 4, GLD-1 TGE inh 5 and BCLXL inh 3.
CCC(C)(C)n1nnnc1C(C(C)C)N(Cc1ccco1)Cc1cc2cc3c(cc2[nH]c1=O)OCO3 (centres undefined) was read as MCL1 BIM primary 46*, GLD-1 TGE inh 28, Mcl-1 Bim block -1, Mcl1-Bid inh -11, BCLXL inh 45* and Mcl1 Noxa PPI 9.
Screening CCC(C)(C)n1nnnc1C(c1ccc(O)c(OC)c1)N1CCc2ccccc2C1 (centres undefined) returned MCL1 BIM primary 9, GLD-1 TGE inh 9, Mcl-1 Bim block -4, Mcl1-Bid inh 26, BCLXL inh 5 and Mcl1 Noxa PPI 82*.
`Cc1ccc(S(=O)(=O)N(C)C)cc1NC(=O)CN1CCCC1` gave MCL1 BIM primary -19, GLD-1 TGE inh 12 and BCLXL inh -3.
`Cc1cc(C)nc(NC(=O)c2c(-c3c(Cl)cccc3Cl)noc2C)n1` gave MCL1 BIM primary 3, GLD-1 TGE inh -6, Mcl-1 Bim block -3, Mcl1-Bid inh -24, BCLXL inh -2 and Mcl1 Noxa PPI -10.
For C=CCN(c1ccc(Br)cc1C(=O)OC)S(C)(=O)=O the results were MCL1 BIM primary 0, GLD-1 TGE inh -5 and BCLXL inh 47*.
`Nc1ccccc1-c1nc2ccccc2s1` gave MCL1 BIM primary 8, GLD-1 TGE inh 3, Mcl-1 Bim block 0, Mcl1-Bid inh -13, BCLXL inh 7 and Mcl1 Noxa PPI 10.
`Cc1ccc(NC(=O)CN2C(=O)/C(=C3\SC(=S)N(C4CCS(=O)(=O)C4)C3=O)c3ccccc32)cc1` (centres undefined) gave Mcl-1 Bim block 0, Mcl1-Bid inh 100* and Mcl1 Noxa PPI 75*.
Screening Nc1n[nH]c(=S)n1/N=C1/C(=O)Nc2ccccc21 returned Mcl-1 Bim block 0, Mcl1-Bid inh 22 and Mcl1 Noxa PPI 71*.
`COc1cc(/C=C2\SC(=Nc3c(C)n(C)n(-c4ccccc4)c3=O)NC2=O)ccc1O` gave Mcl-1 Bim block 0, Mcl1-Bid inh -35 and Mcl1 Noxa PPI 51*.
`FC(F)(F)c1nc(-c2cccs2)ncc1-c1nnnn1-c1ccc(Cl)cc1` gave MCL1 BIM primary -1, GLD-1 TGE inh 5, Mcl-1 Bim block 0, Mcl1-Bid inh 65*, BCLXL inh 4 and Mcl1 Noxa PPI 3.
For COc1ccc(Nc2ncc(C(=O)N3CCN(c4ccc(F)cc4)CC3)c3ccccc23)cc1 the results were MCL1 BIM primary -5, GLD-1 TGE inh 3, Mcl-1 Bim block 0, Mcl1-Bid inh 99*, BCLXL inh 1 and Mcl1 Noxa PPI 12.
For Oc1ccc(N2CCN(c3nc(-c4cccs4)nc4ccccc34)CC2)cc1 the results were MCL1 BIM primary 44*, GLD-1 TGE inh 8, Mcl1-Bid inh -42, BCLXL inh 32* and Mcl1 Noxa PPI 94*.
Screening COc1cccc(C2Nc3c(F)cc(Br)cc3C3C=CCC32)c1OC (centres undefined) returned MCL1 BIM primary 4, GLD-1 TGE inh 3, Mcl-1 Bim block 5, Mcl1-Bid inh -11, BCLXL inh 3 and Mcl1 Noxa PPI -6.
For CC[C@H](C)/C=C(C)/C=C/C1=CC2=CC(=O)[C@]3(C)OC(=O)[C@@H](C(C)=O)[C@@H]3C2=CO1 the results were MCL1 BIM primary 47*, GLD-1 TGE inh 34*, Mcl-1 Bim block 1, Mcl1-Bid inh -13, BCLXL inh 38* and Mcl1 Noxa PPI 4.
`O=C(Nc1cccc(S(=O)(=O)Nc2ccc(Cl)cc2)c1)c1ccccn1` gave MCL1 BIM primary 2, GLD-1 TGE inh -2 and BCLXL inh 4.
Screening CC1=C(C(=O)OCc2ccccc2)C(/C=C/c2ccccc2)NC(=S)N1 (centres undefined) returned MCL1 BIM primary 1, GLD-1 TGE inh 2, Mcl-1 Bim block -5, Mcl1-Bid inh 54*, BCLXL inh 3 and Mcl1 Noxa PPI 6.
Screening CCCCN1CC(O)=C(c2nc(-c3ccc(Cl)cc3)cs2)C1=N returned MCL1 BIM primary 1, GLD-1 TGE inh 9, Mcl-1 Bim block 5, Mcl1-Bid inh 47, BCLXL inh 4 and Mcl1 Noxa PPI 64*.
O=[N+]([O-])c1cccc(/C=N/n2c(-c3cccnc3)n[nH]c2=S)c1 was read as MCL1 BIM primary -17, GLD-1 TGE inh 2, Mcl-1 Bim block -2, Mcl1-Bid inh -62, BCLXL inh -29 and Mcl1 Noxa PPI 50.
For CC(O)CNC(=O)C1CCN(Cc2ccc(OCc3ccccc3)cc2)CC1 (centres undefined) the results were MCL1 BIM primary 0, GLD-1 TGE inh 9, Mcl-1 Bim block -6, Mcl1-Bid inh 63*, BCLXL inh 3 and Mcl1 Noxa PPI 31.
COc1cc(/C=C(\C#N)c2nc(-c3cc4ccccc4oc3=O)cs2)ccc1O was read as MCL1 BIM primary 3, GLD-1 TGE inh -7, Mcl-1 Bim block -1, Mcl1-Bid inh 64*, BCLXL inh 2 and Mcl1 Noxa PPI 59*.
`COc1ccc(S(=O)(=O)N2CCOc3ccccc32)cc1` gave MCL1 BIM primary 9, GLD-1 TGE inh 0 and BCLXL inh 3.
Screening CCOC(=O)C1=C(COC(=O)c2ccccc2OC(F)F)NC(=O)NC1C (centres undefined) returned MCL1 BIM primary 0, GLD-1 TGE inh 2 and BCLXL inh -3.
`COc1ccc(S(=O)(=O)N2CCOC23CCN(S(=O)(=O)c2cc(C)ccc2OC)CC3)cc1` gave MCL1 BIM primary -11, GLD-1 TGE inh 3 and BCLXL inh -3.

Screening data from PubChem BioAssay.
